Z-score data for 108 sequences are collected here from PubChem BioAssay AID1508600 (Functional Genomics Laboratory (NCATS/FGL), 2020).

Hit rate of the full screen: of about 53,000 sequences, about 3,700 (7%) were called active.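 How the source made its calls: active means gene knockdowns whose robust z-score for IL-1 alpha signal is at least 2 or at most -2, so actives lie on both sides; inactive means the rest.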 Shown is part of a subset that was picked to be rich in actives.

A short description of this assay: Components of the Cytosolic LPS Sensing Pathway: Gene Identification via Genome-wide siRNA Screen.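 Further: robust z of the log signal after scaling to non-targeting control siRNA wells of the plate.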 Particulars: RAW264.7 macrophages, IL-1a HTRF, actives lie on both sides, screened at 100 nM (by protocol), cells primed 5 h with Pam3CSK4 first. The essentials:
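Using IL-1a HTRF as read-out, the screen measured release from RAW264.7 cells after 48h siRNA knockdown (100 nM), 5 h Pam3CSK4 priming and 24 h cytosolic LipidA. Values were expressed relative to negative-control wells as robust z-scores.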
Take GGAAAGUGUGUGUUAUAUUTT against Zfp358: the z-score was 1.98 (inactive).
For the sequence CCUAUCAUAACGGUGAUAATT against Ddb1, the z-score was -0.423 (inactive).
As for CGGUGGCAAAAUGAGAAGUTT against Cd79a, the z-score was -0.142 (inactive).
For the sequence GCCUAUGACUACCUCGAGUTT against Rhob, the z-score is -2.01 (active).
In the case of GCACUCAAGGUUUUACUGUTT against Satb1, the z-score is -0.356 (inactive).
With GGCAGCCUGAACAUCAAUGTT against S100a13, the z-score was 1.47 (inactive).
On to GGGCAAUCUGAGCAAUUGUTT against Wnt7b, for which the z-score was -0.213 (inactive).
For the sequence GCAAUGAGUGCUAGUUUUUTT against Cdc42, the z-score is 2.6 (active).
The result for GGCAACAUGCGGACAACAUTT against Trim14 reads -0.42 (inactive).
Turning to CGAGCAAAUCUCAUUCAAGTT against Oxgr1, the z-score was 3.07 (active).
Consider GCCAGUCAUCUUUGUAGUCTT against Olfr411, for which the z-score is -0.777 (inactive).
To GGAUGUGAUGAAGUUGGCCTT against Olfr78 belongs -1.96 (inactive); to GGGCAUUGGCAAGAAAAAGTT against Ahdc1, -0.543 (inactive).
Take GGUGUGUUUUCAUGUUUUUTT against Rel: the z-score was 0.388 (inactive).
To GCGGUUCUAAGGAUACCGATT against Txndc17 belongs 2.52 (active); to GCUUCAAGCCAUCCGAAUATT against Cfap36, 0.886 (inactive).
The result for GCUGCUCAAACAUAAUGAATT against Osbpl2 reads -0.419 (inactive).
For GGAUUAAGAAAGAAACAGGTT against Zfp438, the z-score was -0.387 (inactive).
With GGACAAUGUGAUGAAGAUUTT against Fgfr3, the z-score was -0.843 (inactive).
With GGAAGAGGUUAGCAAGCAUTT against Iws1, the z-score is 2.27 (active).
On to GGGAUGACUUGGAGUCUCUTT against Csnk1d, for which the z-score is -0.0473 (inactive).
For GGUCCUAACCGACAUGUCUTT against Vrk1, the z-score was 0.305 (inactive).
For the sequence CCUCCACAUUUAUUUGCUATT against Mbtd1, the z-score was 1.23 (inactive).
Regarding GCAUGUUCGUGGAAGUACUTT against Got1l1, the z-score is 0.0202 (inactive).
The result for GGUCUAGCUCUGAAACAUCTT against Pms2 reads 2.27 (active).
Take GGUGUCCAGUCAAUAAGAGTT against Msx3: the z-score was -0.0298 (inactive).
For GGCUUCUAAGCAUACUCAGTT against Iqsec1, the z-score was -0.257 (inactive).
On to CCACAAAGGAAUUCAUGAGTT against Dhx16, for which the z-score is -1.41 (inactive).
For the sequence GGUGUGUUUGCUAUUUCCATT against Olfr259, the z-score was 0.4 (inactive).
The result for “CCUACAGAGUACCCUGUCUTT against Gas2l2” reads -2.56 (active); that for CCGGAGCUUUAUUGACACGTT against Rbm19, 1.15 (inactive).
To GGUGUGUGGUGUUAAAAAATT against Mybph belongs -0.81 (inactive).
Consider CGGAGUAAACAAUACAGUCTT against Gnmt, for which the z-score was 2.26 (active).
Turning to GGAUUUCCUUUUAAGACUUTT against Rab3il1, the z-score was -0.71 (inactive).
To GGUGAAAAUACAUUGCCAGTT against Plk4 belongs -0.712 (inactive).
In the case of CCUCGUAUUUAUACUCAGUTT against Gpr18, the z-score was 0.3 (inactive).
The result for GGGCUCUUGCCAGAAAACGTT against Rsph3a reads -0.524 (inactive); that for GGACCAAGAACCAGCAAUGTT against Defb6, -0.69 (inactive); that for GGCAAAAUAAAGCUUAAGGTT against Robo3, -0.517 (inactive).
Take GCACUAAAGGGCUUUUCAUTT against Serping1: the z-score is 0.912 (inactive).
GGCAAAAAAAACUGCUAUATT against Adgrg7: the z-score is 3.36 (active).
To CCAUCUAUGGUAUGGAGCGTT against Abcg4 belongs 0.606 (inactive); to CCUUUUAGUGAAAAUAGCATT against A430010J10Rik, -0.924 (inactive); to GGCUAAGACUAUGUUGUAATT against Smcp, -1.48 (inactive).
On to GUAUGUUCAUAUGGUUUUCTT against Swi5, for which the z-score was 2.33 (active).
The result for GCAACACGGCGGAAUAAAGTT against Washc1 reads -0.336 (inactive); that for GGAUGUCCAGAUGUAAAUATT against Vps16, -0.974 (inactive).
Regarding GGCAUAGCUGGUCUGAAGATT against Slc3a2, the z-score is 2.06 (active).
As for GGACUAUUUGGAAACCUCCTT against Olfr1366, the z-score is -0.304 (inactive).
For GCACAUGUAUCCAUGCUUCTT against Kcnj11, the z-score is -0.815 (inactive).
As to GGAUGUGGGUGGAUAUCAUTT against Sit1, the z-score was 0.145 (inactive).
To GUUCGGUACAACUUUUCUGTT against Alx4 belongs 0.326 (inactive); to GGAACUGCUCAUAAAAACATT against Evi2b, 0.0355 (inactive); to GGGCAUCCUGGAUCAUCAUTT against Nlrp6, -1.64 (inactive).
With GGAGACCUUACCACUUGAATT against Ephx1, the z-score was -1.2 (inactive).
In the case of GGAACAGAGAUAUGAAACATT against Olfr738, the z-score is -2.4 (active).
To GGAGAACAACAGUAAUUACTT against Reps2 belongs -1.28 (inactive); to GGAUCAUCUAUACAGCACATT against Tgfb1i1, -1.85 (inactive); to GGAAAGAACAACAAAGGAGTT against Snx9, 0.84 (inactive).
For the sequence GGAUCCAUGCUGUCAGUGGTT against Sftpa1, the z-score was 2.17 (active).
CCCUCAAUGCUGGAAAACCTT against Nol4: the z-score is -1.43 (inactive).
As to GGUGAAGCUCACCAACAAUTT against Tbx20, the z-score was 0.301 (inactive).
On to GCCGUUUCGUGUGGUAUUUTT against Tm4sf1, for which the z-score was -2.64 (active).
The result for GCUUUAUUGACACGACCCGTT against Rbm19 reads 0.184 (inactive); that for GGACGAGUCACACUUUGGATT against Cdyl2, -0.328 (inactive).
With GGUGAUGUAUAUUGAGUCUTT against Sdcbp2, the z-score is 0.149 (inactive).
As to CCCUUAAUAAAGAAGGGACTT against Atg9a, the z-score was 0.961 (inactive).
As for GGAGAAGAUGUGGAGACAUTT against Edf1, the z-score was -1.3 (inactive).
To GCAAACUGCCCUCUUUGUGTT against Olfr1024 belongs 2.54 (active); to GGAAAGAAUCCACUUGCAUTT against Xkr5, -1.35 (inactive); to “GGUGGCACUCUUUCAGAUCTT against Dennd1a”, 2.08 (active).
Regarding GCUGAGAGUGAACCGAUGUTT against Dyrk4, the z-score was 1.54 (inactive).
Regarding GCAUUCAUUGAUCAAUUCUTT against Zbtb6, the z-score is 2 (active).
Turning to GGUGGAUUAAGUCUCAAAATT against Pcdhb22, the z-score is 0.592 (inactive).
To GGCAUUAUGAGCAUCUCGGTT against Tnfrsf11a belongs -0.394 (inactive).
Consider GGAUAUGUCAGCAUAUGUGTT against Yeats4, for which the z-score was -0.583 (inactive).
The result for GGACUUGUGAUUCAAGCAUTT against Rad23b reads 0.525 (inactive); that for GUCUCAAGUGGACUGUGAGTT against Klk1b4, -2.83 (active); that for AUGCUUUUUGGAGCCAUAUTT against Olfr307, 3.07 (active).
CGUGCUAAACCAAGACUUATT against Lyplal1: the z-score was 1.25 (inactive).
For GGACUGAUUGAUAAAGUCATT against Srp54a, the z-score was -0.458 (inactive).
To GCAGGUGAGAAAGUAUAAGTT against Mro belongs -1.09 (inactive); to CGAUCUUCCAAACCCUCUUTT against Dhh, 2.54 (active).
The result for GCAUGACUCUCAGGUCAAGTT against Lman2 reads 1.54 (inactive); that for GGGAUUCUCCAAAAGGAAGTT against Arhgap6, 0.856 (inactive).
As to GCUACGCUUCCUUAUUUGCTT against Tubgcp3, the z-score is 0.525 (inactive).
GGGAUGUCUGUUGAAAUAATT against Prcc: the z-score was -0.422 (inactive).
For the sequence GGCGAGCUGGACAGAUUUGTT against Nudt6, the z-score is 3.33 (active).
On to GGAGGAUCUAUACCACGGUTT against Npffr2, for which the z-score is 0.565 (inactive).
For CCAUUGUAGUCAGUCAAAUTT against Pip, the z-score was -0.498 (inactive).
For the sequence CGCCGGAAGUUCUACCACUTT against Tmem205, the z-score is 0.223 (inactive).
CCGGAUUCGAGAGGUGAUGTT against Lrrc52: the z-score was 0.0804 (inactive).
Regarding GGAAGUGGUGGCCAUCAAGTT against Stk25, the z-score is 1.08 (inactive).
With GGACUCUGAUCUGGAGUAGTT against Slc51a, the z-score was -0.397 (inactive).
Turning to GCCAGUUGUGACAAAACUATT against Abca1, the z-score was -1.22 (inactive).
The result for CCUUGUACACGGAUUGAAUTT against Itga6 reads -0.192 (inactive).
As to CCUCAAAUUAUUGUUGGCATT against Ppip5k1, the z-score is -2.07 (active).
Take GGUUCAUAAUGCCUUCAAGTT against Olfr1449: the z-score is 0.719 (inactive).
On to GGCUUAAUUACACAUGUUCTT against Il6, for which the z-score was -1.09 (inactive).
Regarding GCUGUUCAUAUAUCUUGCUTT against Olfr1386, the z-score is 1.17 (inactive).
Regarding GGACAUUGCCCACAUGACCTT against Rnf227, the z-score is -0.15 (inactive).
Turning to GGAAGAAAUAGAGUUUUACTT against Ephx2, the z-score is 3.42 (active).
Take GGUAUUUAGUAAACACCCATT against Edar: the z-score is 0.413 (inactive).
The result for GGUUUACAAGAGUUACAGUTT against Brpf1 reads 0.493 (inactive).
For the sequence CGACUCUUACCAACCUUUUTT against Lhx2, the z-score was 0.477 (inactive).
Regarding CCCUAACUUAAUAAAACCUTT against Triobp, the z-score is -2.41 (active).
To CCUGAGACCGAAUUUUACCTT against Cer1 belongs -0.209 (inactive); to GGCCAUGGUUCUAUAGGACTT against Zbtb37, 0.764 (inactive).
